The whole screen tested about 340,000 compounds, of which about 2,100 (0.62%) were called active.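 Rule for the calls: active = first-screen hits whose inhibition reached a set limit at any dose in the follow-up dose series; inconclusive = inhibition above the set first-screen limit but never retested; inactive = the rest.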 These entries were drawn from the full list. Results with a measured potency or affinity are listed apart.
Target: Rac GTPase-activating protein 1 (Homo sapiens) (UniProt Q9H0H5)
Sequence (Q9H0H5 whole entry, looked up): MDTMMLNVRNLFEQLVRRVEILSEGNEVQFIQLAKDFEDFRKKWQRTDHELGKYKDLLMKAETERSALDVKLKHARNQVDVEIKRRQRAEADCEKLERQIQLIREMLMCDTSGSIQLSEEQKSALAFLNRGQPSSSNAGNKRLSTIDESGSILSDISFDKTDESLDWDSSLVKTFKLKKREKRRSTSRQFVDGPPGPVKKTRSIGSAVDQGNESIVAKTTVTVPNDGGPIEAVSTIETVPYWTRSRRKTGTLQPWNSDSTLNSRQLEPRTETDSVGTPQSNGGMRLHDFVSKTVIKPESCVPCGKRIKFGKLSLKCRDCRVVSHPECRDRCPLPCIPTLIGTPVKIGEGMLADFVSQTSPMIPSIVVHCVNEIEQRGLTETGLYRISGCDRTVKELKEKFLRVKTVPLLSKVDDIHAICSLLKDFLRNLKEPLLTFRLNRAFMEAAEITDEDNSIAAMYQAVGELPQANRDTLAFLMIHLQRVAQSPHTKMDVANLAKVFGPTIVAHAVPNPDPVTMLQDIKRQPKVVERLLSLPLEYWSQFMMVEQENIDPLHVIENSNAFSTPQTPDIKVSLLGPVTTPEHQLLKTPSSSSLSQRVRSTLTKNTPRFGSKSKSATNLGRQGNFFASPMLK
Experiment: MgcRacGAP GTPase-activating activity inhibitors, confirmation, biochemical, ADP Hunter fluorescence, primary and confirmatory (AID 624330);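 note: fluorescence reports GDP produced by GAP-driven GTP hydrolysis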
Settings: MgcRacGAP-stimulated Rac1 GTP hydrolysis, at 30 µM, hits give high values, GST-tagged Rac1 F28L mutant substrate

inhibition, inactive:
N#CCc1ccc(Oc2ccc([N+](=O)[O-])cn2)cc1 5.55%
Cc1oc(-c2ccccc2)nc1C(=O)OCC(=O)NCc1ccc(Cl)cc1 -0.87%
CCCCn1c(N)c(N(CC(C)C)C(=O)c2ccc(Cl)c(S(=O)(=O)N3CCCC3)c2)c(=O)[nH]c1=O 5.8%
COc1cccc(CN2CCCC(C(=O)N3CCCCC3)C2)c1 (stereo not given) 22.1%
O=C(C1CCCN(Cc2ccccc2)C1)N1CCCCC1 (stereo not given) 21.6%
COc1ccc(CN2CCCC(C(=O)N(C)Cc3ccccc3)C2)cc1OC (stereo not given) 27.7%
COc1ccc(CN2CCCC(C(=O)N3CCCCC3)C2)cc1 (stereo not given) 26.1%
CN(Cc1ccccc1)C(=O)C1CCCN(Cc2cccc(Cl)c2)C1 (stereo not given) 3.69%
O=C(C1CCCN(Cc2ccc(Cl)cc2)C1)N1CCCCC1 (stereo not given) 24.9%
O=C(NNC(=O)c1cc2ccccc2o1)c1ccncc1 3.59%
Cc1cc(C[n+]2ccsc2N)c2ncccc2c1 4.36%
NC(=O)CC(NC(=O)c1ccc(Br)cc1)c1ccc(N2CCN(c3ccccn3)CC2)c([N+](=O)[O-])c1 (stereo not given) 4.07%
O=C(NNC(=O)c1ccc([N+](=O)[O-])cc1)NC1CCCCC1 1.53%
CCCC1NC(=O)c2cccnc2-n2c1nc1ccc(Cl)cc1c2=O (stereo not given) 13.8%
Cc1ccc(C)c(N2CC(=O)N(c3cc(C)ccc3C)CC2=O)c1 1.32%
Cc1ccc(-n2c(C)cc(=O)cc2C)c(C)c1 6.02%
Cc1ccc(C)c(-n2nnc3ccccc3c2=O)c1 2.95%
Cc1ccc(N2C(=O)CCC2=O)c(C)c1 4.77%
COc1ccccc1NC(=O)C(C)n1cnc2c(oc3nc4c(cc32)CCCC4)c1=O (stereo not given) -4.17%
COc1ccc(/C=C2/CCCC(C(=O)C(F)(F)F)=C2O)cc1OC 6.67%
CCOC(=O)C(=O)Nc1cc([N+](=O)[O-])ccc1C 0.69%
COc1cc(C(=O)NCCCc2ccccc2)cc(OC)c1OC 5.75%
Cc1ccc(-c2n[nH]c(=S)n2C)cc1 14.7%
Cc1ccc(-c2cn3c(=S)[nH]nc3s2)cc1 22.2%
Cc1cc(CSc2ccccc2C(=O)O)on1 -2.15%
C/C(=N/NC(=O)c1ccc(-c2ccccc2)cc1)c1cc(O)cc(O)c1 14.9%
CC(=O)Nc1cc(S(=O)(=O)Nc2ccc(C)cc2)c(C)cc1C 11.6%
Cc1cc(C(=O)CCC(=O)N(C)CC(=O)Nc2c(Cl)cccc2Cl)c(C)s1 1.85%
C/C(=N\NS(=O)(=O)c1ccc(Cl)c([N+](=O)[O-])c1)c1cc2ccccc2o1 10.9%
CC(=O)c1ccc2c(c1)C1C=CCC1C(c1ccncc1)N2 (stereo not given) 13%
CCOC(=O)c1ccc2c(c1)C1C=CCC1C(C(=O)OCC)N2 (stereo not given) 12.1%
CCOC(=O)C1Nc2ccc(C)cc2C2C=CCC12 (stereo not given) 10.5%
O=C(O)c1ccc2c(c1)C1C=CCC1C(c1ccncc1)N2 (stereo not given) 9.53%
O=C(C[C@H]1C(=O)N(CCc2ccccc2)C[C@@H]1Cc1ccccc1)Nc1ccc(Br)cc1 12.8%
CN(C)c1ccc(O)c2c1CC1CC3C(N(C)C)C(=O)C(C(N)=O)=C(O)[C@@]3(O)C(=O)C1=C2O (stereo not given in full) 9.88%
C=C1c2cccc(O)c2C(=O)C2C(=O)[C@]3(O)C(=O)C(C(N)=O)C(=O)[C@@H](N(C)C)[C@@H]3[C@@H](O)[C@H]12 (stereo not given in full) 73.9%
C[C@H]1c2cccc(O)c2C(O)=C2C(=O)[C@]3(O)C(O)=C(C(N)=O)C(=O)[C@@H](N(C)C)[C@@H]3[C@@H](O)[C@@H]21 8.18%
CN(C)c1ccc(O)c2c1CC1CC3[C@@H](N(C)C)C(=O)C(C(N)=O)C(=O)[C@]3(O)C(=O)C1C2=O (stereo not given in full) 15.3%
C[C@H]1c2cccc(O)c2C(O)=C2C(=O)C3(O)C(O)=C(C(N)=O)C(=O)[C@@H](N(C)C)[C@@H]3[C@@H](O)[C@@H]21 (stereo not given in full) 1.02%
C[C@H]1c2cccc(O)c2C(O)=C2C(=O)[C@]3(O)C(O)=C(C(N)=O)C(=O)[C@@H](N(C)C)C3[C@@H](O)C21 (stereo not given in full) 2.79%
CC(=O)Nc1ccc(-c2csc(NCCc3ccccc3)n2)cc1 9.25%
O=C1CN(C(=O)COC(=O)Cc2ccccc2F)c2ccccc2N1 3.02%
Nc1cc(S(=O)(=O)Nc2ccccc2Cl)ccc1N1CCCC1 11.5%
O=C(O)CSc1nnc(CNc2cccc(C(F)(F)F)c2)n1Cc1ccco1 10.8%
COC(=O)CCC(=O)NNC(=O)CCC(=O)Nc1cccc(Cl)c1C 8.78%
COc1ccc(OC)c(-c2csc(NC(=O)CSc3ccc(Br)cc3)n2)c1 5.11%
CCn1c(=O)n(CC)c2cc(N3CCCC3)c(NC(=O)c3cccc(OC)c3)cc21 8.3%
CCn1c(=O)n(CC)c2cc(N3CCCC3)c(NC(=O)c3cccc(C)c3)cc21 11.6%
CCn1c(=O)n(CC)c2cc(N3CCCC3)c(NC(=O)c3ccc(F)cc3)cc21 17%
COc1cccc(C(=O)Nc2cc3c(cc2N2CCOCC2)n(C)c(=O)n3C)c1 -34.3%
O=C(NCC(c1ccco1)N1CCCCC1)c1cccnc1 (stereo not given) 0.38%
C/C(N)=C(/C#N)C(=O)CSc1nc2ccccc2n1CC(C)C 8.8%
NC(=S)N=Nc1c(O)n(CC(=O)Nc2ccccc2)c2ccccc12 -6.62%
COc1ccc(C(=O)Nc2c(N)nc(SCC(=O)N3CCC(C)CC3)[nH]c2=O)cc1 6.29%
N#Cc1ccsc1NC(=O)C1=COCCO1 10.4%
CN(C)c1ccc(C(=O)NCC2CCCO2)cc1 (stereo not given) -9.43%
CN(C)c1ccc(CNCC2CCCO2)cc1 (stereo not given) -6.93%
CN(CC(=O)Nc1cccc(S(=O)(=O)N2CCOCC2)c1)CC(=O)Nc1ccc(Cl)c(C(F)(F)F)c1 6.95%
C/C(=N\O)C(C)(C)Nc1ccc(Cl)cc1 11.3%
CC(C)C(CO)NC(=O)CC(=O)NC(CO)C(C)C (stereo not given) 5.27%
CN(C)c1ccc(C=NN2CCCCCC2)cc1 -2.87%
CC1CCCC(C)N1/N=C/c1ccc(N(C)C)cc1 (stereo not given) 9.58%
Cc1ccc(C(=O)N2CCN(c3ccc(N4CCOCC4)nn3)CC2)cc1C 5.24%
CCOC(=O)Nc1sc(C)c(C)c1C(=O)OCC -8.16%
CCOC(=O)c1c(NC(N)=O)sc(C)c1C 1.42%
O=c1[nH]c2ccccc2n2c(-c3ccncc3)nnc12 6.75%
O=c1[nH]c2ccccc2n2c(C(F)(F)F)nnc12 5.97%
COC(=O)c1ccc(NC(=O)c2ccc3nsnc3c2)cc1 2.71%
O=C(Nc1ccc(Cl)cc1)c1ccc2nsnc2c1 -0.42%
COC(=O)c1ccc(NC(=O)c2ccc3nc(C)sc3c2)cc1 -0.39%
CC(=O)c1ccc(NC(=O)c2ccc3nc(C)sc3c2)cc1 5.73%
O=C(/C=C/c1ccc(Cl)c(Cl)c1)NCCCn1ccnc1 7.08%
CN1c2ccc(Cl)cc2C(=O)NC1c1ccc([N+](=O)[O-])s1 (stereo not given) 11.4%
Cc1cccn2c(=O)c(C=NCc3ccccc3)c(NCCO)nc12 7.69%
C#CCOCCOCCOCCNc1nc(N2CCN(C(=O)C(Cc3cc4ccccc4[nH]3)n3cc(C(N)C(C)CC)nn3)CC2)nc(N2CCN(C(=O)C(Cc3cc4ccccc4[nH]3)n3cc(C(N)C(C)CC)nn3)CC2)n1 (stereo not given) 4.22%
C#CCOCCOCCOCCNc1nc(N2CCOCC2)nc(N2CCN(C(=O)[C@H](CCCCN)n3cc([C@@H](N)CC(C)C)nn3)CC2)n1 11.6%
C#CCOCCOCCOCCNc1nc(N2CCN(C(=O)[C@H]([C@@H](C)CC)n3cc([C@@H](N)CC(C)C)nn3)CC2)nc(N2CCN(C(=O)[C@H](CCCCN)n3cc([C@@H](N)C(C)CC)nn3)CC2)n1 (stereo not given in full) 19.8%
C#CCOCCOCCOCCNc1nc(N2CCN(C(=O)[C@H](CCCCN)n3cc(C(N)CC(C)C)nn3)CC2)nc(N2CCN(C(=O)[C@H](CCC(=O)O)n3cc(C(N)[C@H](C)CC)nn3)CC2)n1 (stereo not given in full) 13.4%
C#CCOCCOCCOCCNc1nc(N2CCOCC2)nc(N2CCN(C(=O)[C@H](Cc3cc4ccccc4[nH]3)n3cc([C@@H](N)C(C)CC)nn3)CC2)n1 (stereo not given in full) 13.4%
C#CCOCCOCCOCCNc1nc(N2CCN(C(=O)[C@H](CCCCN)n3cc([C@@H](N)CO)nn3)CC2)nc(N2CCN(C(=O)[C@H](CCCCN)n3cc([C@@H](N)CC(C)C)nn3)CC2)n1 19.8%
CC(OC(=O)c1cc(=O)[nH]c2ccccc12)C(=O)N1C(C)CCCC1C (stereo not given) 3.29%
COc1ccccc1Nc1nnc(SCc2cc(=O)n3cc(C)ccc3n2)s1 10.9%
Cc1cc(C)n2nc(SCc3nc4ccccc4[nH]3)nc2n1 3.82%
C/C=C\C=C/C(=O)Nc1cccc(C2=NOC3(C2)C[C@@H](C(N)=O)N(C(=O)COc2ccc(Cl)cc2)C3)c1 (stereo not given in full) 7.01%
O=C(c1sc2ccccc2c1Cl)N1CCN(c2ncccn2)CC1 5.52%

Reference: PubChem BioAssay AID624330 (Southern Research Specialized Biocontainment Screening …, 2012)
